Values without a mark were called inactive. Calls follow the shape of the dose curve; as a rule, active = well fitted inhibition curve with a large enough effect; inconclusive = small, poorly fitted or top-dose-only effect; inactive = flat fitted curve, though single readings scatter.

For the assay, the system named is Nanoluciferase (engineered Oplophorus gracilirostris luciferase). As to the kind of experiment: Primary Nanoluciferase (NLuc) qHTS assay for identification of artifact compounds. (AID 1845222).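 Also: NLuc secreted into diluted conditioned medium of S16 cells; 0% = DMSO and -100% = no enzyme.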 Particulars: NLuc-conditioned medium, Nano-Glo luminescence, 5 min; series mostly up to 54.1 µM; activity, negative = inhibition: at the top concentration. The method in brief: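 Using secreted nanoluciferase in S16 culture medium (0.22 um filtered, 1:55 dilution), compounds were preincubated 15 min at RT. Signal was generated with Nano-Glo reagent (1:100) over 5 min.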
In general terms: Quantitative high-throughput screening tests each substance at several concentrations.
Regarding `C=CC(=O)N1CCC[C@@H](n2nc(-c3cccc(C(=O)Nc4ccc(C(C)C)c(C)c4)c3)c3c(N)ncnc32)C1`, the “activity, negative = inhibition” value was 4.1%.
The same measure for `COC(=O)c1sccc1S(=O)(=O)Nc1ccc(Nc2ccccc2)cc1OC`: -2.33%; for `Cc1[nH]c2ccccc2c1CCNCc1ccc(/C=C/C(=O)NO)cc1`: -7.97%.
As to `C/C=C/[C@@H]1C=C[C@@H]2C[C@H](C)CC[C@H]2[C@]1(C)/C(O)=C1/C(=O)[C@@H](CO)N(C)C1=O`, the “activity, negative = inhibition” value was -2.21%.
Take `CC1(C(=O)Nc2ccc(F)nc2)CCCN1c1nc(Nc2cc(C3CC3)[nH]n2)c2cccn2n1` (stereo not drawn): the “activity, negative = inhibition” value was 4.98%.
In the case of `C[C@H]1CC[C@@]2(OC1)O[C@H]1CC3C4CC[C@H]5C[C@@H](O)CC[C@]5(C)C4=CC(=O)[C@]3(C)[C@H]1[C@@H]2C` (stereo partly drawn) it was 3.05% [at 25.7 µM].
On to `Cc1c(F)ccc(C(=O)Nc2cc([N+](=O)[O-])ccc2N2CCN(C)CC2)c1Cl`, for which the “activity, negative = inhibition” value is 3.85%.
As for `CCCCc1ccc(NS(=O)(=O)c2ccc(F)cc2)cc1`, the “activity, negative = inhibition” value was 0.0114%.
Turning to `COc1cc(C(C)C)c(Oc2cnc(N)nc2N)cc1I`, the “activity, negative = inhibition” value was -6.02%.
In the case of `O=C1Nc2ccccc2-c2nc3ccccc3c(=O)n2-c2c(O)cccc21` it was -2.34%.
In the case of `CC(C)C[C@@H](C(=O)N[C@@H](Cc1ccc(OCc2ccccc2)cc1)C(=O)NC(C)(C)C)N(C)Cc1ccc(C(C)(C)C)cc1` it was -6.96%.
For `C=C1CCC2[C@](C)(CCC[C@@]2(C)C=O)[C@H]1CC/C(C)=C/CO` (stereo partly drawn), the “activity, negative = inhibition” value was -7.59%.
As for `Cc1[nH]c2ccc(F)cc2c1-c1nc2c3cccnc3c3ncccc3c2[nH]1`, the “activity, negative = inhibition” value was -0.659%.
Turning to `CCn1c(=O)c(-c2ccc(-c3cncs3)cc2Cl)cc2cnc(Nc3ccc(N4CCN(C)CC4)cc3)nc21`, the “activity, negative = inhibition” value was 1.89%.
As for `C=CCCN1CCC2(CC1)CN(C(=O)c1c(F)cccc1F)c1ccc(Cl)cc12`, the “activity, negative = inhibition” value is 2.65%.
In the case of `CC1(C)CC[C@]2(C(=O)O)CC[C@]3(C)C(=CCC4[C@@]5(C)C[C@@H](O)[C@H](O)C(CO)(CO)C5CC[C@]43C)C2[C@@H]1O` (stereo partly drawn) it was -4.27% [at 25.7 µM]; in that of `C=C1C(=O)O[C@@H]2C[C@H](C)[C@@H]3CC(=O)[C@H](O)[C@@]3(C)C[C@H]12`, -1.1%.
For the compound `O=C1NC(=O)C(c2cnc3ccccn23)=C1c1cn2c3c(cc(F)cc13)CN(C(=O)N1CCCCC1)CC2`, the “activity, negative = inhibition” value is -24.6%.
The same measure for `CCOc1ccc(-n2c(C(C)N(Cc3cccnc3)C(=O)Cc3ccc(F)c(C(F)(F)F)c3)nc3ncccc3c2=O)cc1` (stereo not drawn): 3.6%.
The same measure for `CCOc1ccc(-n2c([C@@H](C)N(Cc3cccnc3)C(=O)Cc3ccc(OC(F)(F)F)cc3)nc3ncccc3c2=O)cc1`: -7.14%; for `COc1cc(CCO)ccc1O[C@@H]1O[C@H](CO)[C@@H](O)[C@H](O)[C@H]1O`: -2.08%; for `CN(C)CCN(Cc1ccccc1)C(=O)c1cc(-c2ccc(F)cc2)n2nc(C(C)(C)C)cc2n1`: -2.03%.
The same measure for `C/C1=C/CCC2=CC(OC2=O)C(C)(C)/C=C/C1=O` (stereo not drawn): 3.91%; for `O=C(NCCN1CCN(c2cccc3ccc(O)cc23)CC1)c1ccc(F)cc1`: -0.476%; for `CC(=O)OC1C(O)CC2(C)C(CCC3(C)C2CC=C2C4C5(CCC(CO[C@@H]6O[C@H](CO)[C@@H](O)[C@H](O)[C@H]6O)(OC5=O)C4(C)O)C(O)CC23C)C1(C)C` (stereo partly drawn): 2.45% [at 25.7 µM].
Regarding `C#CCNCc1cc2cc(OCc3ccccc3)ccc2[nH]1`, the “activity, negative = inhibition” value was 0%.
In the case of `O=c1nc(-c2ccccn2)sc2ccccc12` it was -6.14%.
The same measure for `C=C1C(=O)OC2CC(C)C(CCC(C)O)=CCC12` (stereo not drawn): 0.207%; for `C=C1CC2OC(=O)C(=C)C2C(O)/C=C(\C)CCC1O` (stereo not drawn): 0.445%.
In the case of `COc1ccc(CNCc2cccc3ccccc23)cc1` it was 2.67%.
Turning to `COc1ccccc1C(=O)Nc1cc2c(cc1N1CCCC1)n(C)c(=O)n2C`, the “activity, negative = inhibition” value is 1.08%.
The same measure for `CCO[C@H]1CN(C2CCC(O)(c3ccc4c(c3)OCO4)CC2)C[C@@H]1NC(=O)CNC(=O)c1cccc(C(F)(F)F)c1` (stereo partly drawn): -5.2%; for `COc1cc2c(cc1OCCCN1CCCC1)N=C(N)C21CCC1`: 2.85%; for `Cc1cc(C)c(S(=O)(=O)n2cc(C)cc2C)c(C)c1`: 4.43%.
The same measure for `CNC(=O)c1ccc2c(c1)CCO[C@H]2CCN1CCN(c2ccc(OC)cc2)CC1`: 4.41%; for `CCCC(CCC)C(=O)NCc1ccc2c(cnn2-c2ccccc2OC)c1`: 2.68%; for `Cc1cc2c(N3CCCC3)nc(N3CCCC3)nc2n1C`: -0.311%.
Regarding `C[C@H]1CO[C@@H]2Cn3cc(C(=O)NCc4ccc(F)cc4F)c(=O)c(O)c3C(=O)N12`, the “activity, negative = inhibition” value is 2.64%.

The values above are taken from PubChem BioAssay (NCATS).
